Sampled rows, rich in hits. Any-hit rate of the full collection: about 8%.
SW480 rerep – inducers of DNA re-replication in SW480 colon cancer cells; SW480 DNA re-replication, Hoechst DNA content imaging, 48 h; Potency, µM (top dose mostly 46.1 µM), actives largely listed as activators; 1.8% of 340,000 active; AID 624297; also: nearly all actives have a fitted effect of over 55% in size
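Compounds, transferred as 23 nL by pin tool, were incubated with cells for 48 hr; DNA content per nucleus was then quantified by Hoechst staining and fluorescence plate imaging.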
KB-3-1 cytotox – kills parental KB-3-1 adenocarcinoma cells. KB-3-1 viability, CellTiter-Glo ATP luminescence, 72 h. Potency, µM (series often up to 46.1 µM), actives largely listed as cytotoxic. 1.4% of 400,000 active; also: nearly all actives have a fitted effect of over 60% in size
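Screening of KB-3-1 cells (DMEM, 10% FBS, phenol-red free) ran from lowest to highest compound concentration; after 72 h at 37 °C viability was read luminescently and curves fitted.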
HT1080NT lethal – kills 2HG-producing HT-1080-NT fibrosarcoma cells; HT-1080-NT fibrosarcoma viability, CellTiter-Glo ATP luminescence, 48 h; Potency, µM (titrated, usually from 46.1 µM), hits mostly cytotoxic; 1.6% of 360,000 active; AID 686970;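 also: NT is the 2HG producing partner of a matched IDH1 knockdown line; nearly all actives have a fitted effect of over 55% in size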
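Toxicity toward the 2HG-producing NT line was scored as %Activity, normalised to DMSO and no-cell wells, from CellTiter-Glo luminescence after 48 hours' treatment.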
KB-V1 cytotox – KB-V1 MDR subline cytotoxicity; KB-V1 MDR cells viability, CellTiter-Glo, 72 h; Potency, µM (titrated, usually from 46.1 µM), actives largely listed as cytotoxic; 3.4% of 400,000 active; also: nearly all actives have a fitted effect of over 60% in size
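KB-V1 MDR subline cells in DMEM (phenol-red free, 10% FBS) exposed to compounds in qHTS concentration series for 72 h at 37 degrees C. Viability read by CellTiter-Glo luminescence; concentration-effect curves fitted after normalization and correction.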
MCF10A rereplic – induces DNA re-replication in MCF 10a normal breast cells; MCF 10A DNA re-replication, Hoechst nuclear intensity, 48 h; AID 624296; 2.9% of 350,000 active; Potency, µM (titrated, usually from 46.1 µM), most hits filed as activators; also: nearly all actives have a fitted effect of over 50% in size
HT1080 IDH1KD tx – toxicity to HT-1080 IDH1 knockdown cells (counter line). HT-1080 IDH1 knockdown viability, ATP luminescence, 48 h. Potency, µM (series often up to 46.1 µM), actives largely listed as cytotoxic. 2% of 360,000 active
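HT-1080-IDH1KD cells (IDH1 knocked down), 750/well in RPMI with 5% FBS, treated with compound 48 h at 37 degrees C. Viability by CellTiter-Glo luminescence, normalised to DMSO and no-cell wells; concentration-response curves classed.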
Hits are given with their value; n = inactive; u = inconclusive; x = no result shown; [ ] = another dose, or the depositor's remark. Calls follow the shape of the dose curve; as a rule, active = well fitted curve in the direction sought with a large enough effect; inconclusive = small, poorly fitted or top-dose-only effect, or another doubt; inactive = no such curve, though single readings can be large; an effect the other way counts as inactive or inconclusive.

SMILES	SW480 rerep	KB-3-1 cytotox	HT1080NT lethal	KB-V1 cytotox	MCF10A rereplic	HT1080 IDH1KD tx
CS(=O)(=O)Nc1cccc(C(=O)CC2(O)C(=O)Nc3ccc(Br)cc32)c1 (stereo unspecified)	u	n	n	n	8.2µM	n
CCC1=Nc2cc(C(=O)NCc3cccnc3)ccc2Sc2ccc(C)cc21	3.7µM	u	2.3µM	u	2.3µM	2.6µM
O=C(/C=C/c1cccc(Cl)c1)c1nc2ccccc2[nH]1	u	u	u	n	u	u
COc1cc(C(=O)Nc2c(C)cc(C)cc2C)c([N+](=O)[O-])cc1OC	n	n	n	21µM	n	n
COc1ccc(OC)c(-c2cc(C3CCN(c4ncccc4[N+](=O)[O-])CC3)[nH]n2)c1	n	u	u	u	n	u
COc1ccc(CCNC(=O)C2CC(c3ccc(C(F)(F)F)cc3)=NO2)cc1 (stereo unspecified)	n	n	n	n	n	n
COc1cc2nc(C3CCC3)n(NC(=O)C3CCC(OC)CC3)c(=O)c2cc1OC (stereo unspecified)	n	n	n	u	n	n
COC(=O)Nc1nc2ccc(C(=O)c3cccs3)cc2[nH]1	0.237µM	0.0146µM	u	0.13µM	0.211µM	u
C=CCn1c(CNc2ccccc2)nnc1SCC(=O)N/N=C/c1ccc(O)cc1O	n	n	u	n	16µM	u
O=C1C=C(c2ccc3cc[nH]c3c2)C[C@@H](c2ccc3c(c2)OCO3)C1	u	n	18µM	n	21µM	n
Brc1cc(Br)c2nc(-c3ccc(N4CCOCC4)cc3)ccc2c1	8.2µM	n	n	u	9.2µM	n
CCCC[C@@]1(C2CCCC2)Cc2cc(OCC(=O)O)c(Cl)c(Cl)c2C1=O	n	n	n	n	n	u
CCOc1ccc(C(=O)/C=C/c2cn(CN3CCN(C)CC3)c3ccccc23)cc1	u	n	n	n	10µM	u
Cc1cccc(-n2c(SCc3ccc(C#N)cc3)nnc2-c2c[nH]c3ccccc23)c1	n	u	u	3.3µM	n	u
COc1cccc(-c2nc(CS(=O)(=O)CC(=O)Nc3ccccc3Cl)c(C)o2)c1	n	14.6µM	n	6.51µM	n	n
Cc1nc2c(ccc3nc(NC(=O)C4CC4)sc32)s1	u	u	u	21µM	n	u
Cc1ccc(N=C2NC(=O)/C(=C/c3cn(C)c4ccccc34)S2)cc1C	u	u	n	u	20.6µM	n
CN(C)S(=O)(=O)c1ccc(C(=O)Nc2nnc(SCc3cccc(F)c3)s2)cc1	n	n	n	n	n	n
C=C(C)C1CC=C(CN2CC(C)OC(C)C2)CC1 (stereo unspecified)	n	n	n	u	n	n
COc1ccc2nc(C)cc(SCC(=O)NNC(=O)COc3ccccc3)c2c1	n	n	n	u	n	n
Cc1cc2cc(CNC(=S)NCc3ccccc3)ccc2n1C	n	n	u	n	n	n
CC(=O)C1C=CC(C)(C(=O)O)C2C=C(C)C(=O)C(C)(O)C12 (stereo unspecified)	n	n	n	n	n	n
O=C(O)CSc1cc(C(=O)c2ccccc2O)cn2c(=O)c3c(-c4ccccc4)csc3nc12	u	n	n	n	5.17µM	n
CCc1cccc(C)c1NC(=S)NCc1ccc2c(c1)cc(C)n2C	15µM	u	n	n	15µM	n
Cc1ccc(-c2cc(C(F)(F)F)c(C#N)c(SCCC#N)n2)o1	9.2µM	n	n	n	u	n
SMILES	SW480 rerep	KB-3-1 cytotox	HT1080NT lethal	KB-V1 cytotox	MCF10A rereplic	HT1080 IDH1KD tx
Cc1cccc(/C=C/C(=O)c2ccc(NC3=NCCCS3)cc2)c1	9.2µM	u	u	u	u	u
CC(=O)c1ccc(N2CCN(S(=O)(=O)c3cccc4nonc34)CC2)cc1	u	n	n	n	n	n
O=C(CCS(=O)(=O)c1ccc(Cl)cc1)NCCN1C(=O)S/C(=C\c2ccccc2F)C1=O	n	n	n	13µM	n	n
Cc1ccc(C(=O)N/C(=C\c2ccc(-c3ccccc3[N+](=O)[O-])o2)C(=O)NCCCN(C)C)cc1	n	n	n	n	n	n
CC(=O)Nc1ccc(C(=O)N/N=C/c2ccccc2OC(=O)c2ccc(Cl)cc2)cc1	n[9.22 µM]	u	u	n	n	23µM
COc1ccc(Nc2oc(-c3ccc(Cl)cc3)nc2C#N)cc1	u	4.61µM	u	u	16.4µM	u
CN(C(=S)NC(=O)Cc1ccccc1)c1ccccc1	n	n	u	n	n	18µM
Cc1cc(=O)n(CC(=O)NC(C)c2ccccc2)c2c1c(C)nn2-c1cccc(F)c1 (stereo unspecified)	x	n	x	n	x	x
Cc1cnc(NC(=O)C2CC(=O)N(c3cccc(Cl)c3)C2)s1 (stereo unspecified)	u	u	n	21µM	u	n
CC(=O)c1ccc(Nc2nc(C(N)Cc3ccc(N)cc3)cs2)cc1 (stereo unspecified)	x	n	n	n	x	n
CCC1=NN(C(=O)c2ccccc2O)C(O)(c2ccccc2)C1 (stereo unspecified)	16µM	u	u	u	u	u
CCC/C(O)=C1\C(=O)CC(C)(C)CC1=Nc1ccc(OC)cc1OC	18.4µM	u	u	u	20.6µM	7.31µM
CN(CC(=O)Nc1c(Cl)cccc1Cl)C(=O)c1ccccc1-c1nc2ccccc2s1	n	n	n	8.2µM	n	n
COc1ccc(/C=C/C(=O)c2oc3ccc(F)cc3c2C)cc1	n	n	n	n	n	n
Cc1ccc(/C=C/C(=O)OCC(=O)NCCN2C(=O)CSC2=O)cc1	u	n	u	n	n	n
COc1ccccc1N(CC(=O)NCc1ccco1)S(=O)(=O)c1ccc(C)cc1	n	n	n	n	n	n
Cc1ccccc1C(=O)N1CCN(c2ccc(NC(=O)c3ccco3)cc2Cl)CC1	n	n	u	u	u	u
C[C@H](CO)N1C[C@H](C)[C@@H](CN(C)S(=O)(=O)c2ccccc2)Oc2ccc(NC(=O)Cc3ccccc3)cc2C1=O	n	n	n	n	n	n
COC(=O)/C=C1/SC(=Nc2ccc(C)cc2C)NC1=O	n	n	n	n	u	n
NS(=O)(=O)c1cccc(NC(=O)c2ccccc2NS(=O)(=O)c2ccc(F)cc2)c1	n	n	n	n	n	n
O=C(O)CC1(CC(=O)NCc2ccc(Cl)cc2)CCCCC1	n	n	n	n	21µM	n
CN(CC1CCCN(CCc2ccc(Cl)cc2)C1)C(=O)c1ccoc1 (stereo unspecified)	n	n	n	u	n	n
COc1ccc2nc(NC(=O)C3CCCN3S(=O)(=O)c3ccc(C)cc3)sc2c1 (stereo unspecified)	n	n	n	18.4µM	n	n[9.24 µM]

Source: PubChem BioAssay
